We go through one sequence from paper PMC7862700, “An all-to-all approach to the identification of sequence-specific readers for epigenetic DNA modifications on cytosine”.

Experiment in all cases: DAPPL (digital affinity profiling via proximity ligation, sequencing); 10 mM Tris-HCl pH 7.5, 50 mM NaCl, 1 mM DTT, 4% glycerol, room temperature, 30 min; GST-TFs on glutathione beads, 16-mer random dsDNA library, 0.1% formaldehyde crosslink after washing; high values mean tight binding
In one test the target is T1, FLI1 (Homo sapiens, UniProt Q01543 1-452).
T1 sequence: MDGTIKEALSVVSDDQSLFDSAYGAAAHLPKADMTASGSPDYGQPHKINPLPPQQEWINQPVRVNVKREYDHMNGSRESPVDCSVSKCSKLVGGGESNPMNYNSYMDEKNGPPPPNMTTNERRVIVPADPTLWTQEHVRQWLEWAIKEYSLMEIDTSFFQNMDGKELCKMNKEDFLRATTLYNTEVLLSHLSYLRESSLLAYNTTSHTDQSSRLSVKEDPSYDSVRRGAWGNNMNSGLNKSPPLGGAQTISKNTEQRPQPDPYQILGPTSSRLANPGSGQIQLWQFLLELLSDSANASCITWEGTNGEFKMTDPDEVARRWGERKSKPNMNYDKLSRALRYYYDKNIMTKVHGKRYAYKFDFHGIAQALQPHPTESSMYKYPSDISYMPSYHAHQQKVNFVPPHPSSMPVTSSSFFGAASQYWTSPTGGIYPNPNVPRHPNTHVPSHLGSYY
To be noted: protein: recombinant; tags: N-terminal GST; dsDNA, one strand shown. In outline:
(§1)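 Pools were built from human transcription factors expressed in yeast as GST fusions, captured on glutathione beads and DNA-barcoded, along with a tag-only sample. Incubation with 200 nmole of a 16-mer random double-stranded DNA library lasted 30 min at room temperature in Tris/NaCl/DTT/glycerol buffer, and was followed by washing, 0.1% formaldehyde crosslinking, proximity ligation, PCR amplification and Illumina NextSeq500 sequencing. Binding signal is the quotient of each hexamer's read frequency for a factor and its frequency for the tag-only sample.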

The target in the next test is T2, ELK1 (Homo sapiens, UniProt P19419 1-428).
T2 sequence: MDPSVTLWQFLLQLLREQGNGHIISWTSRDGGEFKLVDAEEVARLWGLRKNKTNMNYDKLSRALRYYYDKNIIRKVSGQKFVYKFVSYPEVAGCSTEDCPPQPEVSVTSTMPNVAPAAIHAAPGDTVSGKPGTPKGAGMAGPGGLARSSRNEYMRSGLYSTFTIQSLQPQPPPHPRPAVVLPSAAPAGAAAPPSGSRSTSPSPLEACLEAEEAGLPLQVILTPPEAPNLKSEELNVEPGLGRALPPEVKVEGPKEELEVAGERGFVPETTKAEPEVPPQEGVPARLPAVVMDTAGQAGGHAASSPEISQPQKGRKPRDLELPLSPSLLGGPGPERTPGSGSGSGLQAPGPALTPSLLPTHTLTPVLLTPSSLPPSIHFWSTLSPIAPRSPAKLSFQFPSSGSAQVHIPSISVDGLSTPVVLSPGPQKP
To be noted: protein: recombinant; tags: N-terminal GST; dsDNA, one strand shown. An outline of the steps: as §1

A further test concerns the target T3, GABPA (Homo sapiens, UniProt Q06546 1-454).
T3 sequence: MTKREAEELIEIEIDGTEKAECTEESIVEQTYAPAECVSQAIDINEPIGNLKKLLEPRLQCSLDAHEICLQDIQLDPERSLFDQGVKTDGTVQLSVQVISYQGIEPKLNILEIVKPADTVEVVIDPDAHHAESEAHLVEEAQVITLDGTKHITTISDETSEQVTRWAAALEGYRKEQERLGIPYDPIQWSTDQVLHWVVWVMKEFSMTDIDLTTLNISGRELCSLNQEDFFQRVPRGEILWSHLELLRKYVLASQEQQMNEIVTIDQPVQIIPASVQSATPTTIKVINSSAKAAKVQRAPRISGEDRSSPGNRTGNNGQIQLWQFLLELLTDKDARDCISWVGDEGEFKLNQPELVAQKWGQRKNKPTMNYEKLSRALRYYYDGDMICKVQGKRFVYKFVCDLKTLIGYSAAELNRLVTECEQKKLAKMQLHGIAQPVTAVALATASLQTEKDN
To be noted: protein: recombinant; tags: N-terminal GST; dsDNA, one strand shown. An outline of the steps: as §1

Another test has as its target T4, ERG (Homo sapiens, UniProt P11308 1-479).
T4 sequence: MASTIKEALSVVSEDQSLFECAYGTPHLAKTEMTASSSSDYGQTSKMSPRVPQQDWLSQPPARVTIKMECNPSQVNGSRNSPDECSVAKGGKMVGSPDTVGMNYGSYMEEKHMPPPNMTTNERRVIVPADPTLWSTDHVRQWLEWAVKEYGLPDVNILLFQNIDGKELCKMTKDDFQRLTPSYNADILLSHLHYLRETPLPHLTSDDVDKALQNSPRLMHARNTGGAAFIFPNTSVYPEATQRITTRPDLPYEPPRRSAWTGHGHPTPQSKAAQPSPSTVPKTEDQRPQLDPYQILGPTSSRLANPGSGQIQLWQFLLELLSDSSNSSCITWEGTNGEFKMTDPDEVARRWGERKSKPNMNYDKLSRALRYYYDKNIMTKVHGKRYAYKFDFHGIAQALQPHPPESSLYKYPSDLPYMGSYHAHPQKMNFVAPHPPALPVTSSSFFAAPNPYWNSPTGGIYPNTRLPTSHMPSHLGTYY
To be noted: protein: recombinant; tags: N-terminal GST; dsDNA, one strand shown. An outline of the steps:
as §1

The target of a further test is ELF1 (Homo sapiens, UniProt P32519 1-619). To be noted: protein: recombinant; tags: N-terminal GST; dsDNA, one strand shown. An outline of the steps: as §1
The target in another test is T5, EHF (Homo sapiens, UniProt Q9NZC4 1-300).
T5 sequence: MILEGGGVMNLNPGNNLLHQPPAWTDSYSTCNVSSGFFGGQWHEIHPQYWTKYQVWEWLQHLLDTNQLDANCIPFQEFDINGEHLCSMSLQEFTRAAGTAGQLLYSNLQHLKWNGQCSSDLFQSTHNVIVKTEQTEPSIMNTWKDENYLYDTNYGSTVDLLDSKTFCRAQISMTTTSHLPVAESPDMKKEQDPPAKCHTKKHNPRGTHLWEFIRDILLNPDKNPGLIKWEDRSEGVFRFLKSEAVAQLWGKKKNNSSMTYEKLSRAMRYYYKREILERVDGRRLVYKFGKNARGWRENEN
To be noted: protein: recombinant; tags: N-terminal GST; dsDNA, one strand shown. In outline:
as §1

Another test concerns the target SPI1 (Homo sapiens, UniProt P17947 1-270). To be noted: protein: recombinant; tags: N-terminal GST; dsDNA, one strand shown. An outline of the steps:
as §1

For another test, the target named is SPIB (Homo sapiens, UniProt Q01892 1-262). To be noted: protein: recombinant; tags: N-terminal GST; dsDNA, one strand shown. An outline of the steps: as §1
In another test the target is T6, ELK3 (Homo sapiens, UniProt P41970 1-407).
T6 sequence: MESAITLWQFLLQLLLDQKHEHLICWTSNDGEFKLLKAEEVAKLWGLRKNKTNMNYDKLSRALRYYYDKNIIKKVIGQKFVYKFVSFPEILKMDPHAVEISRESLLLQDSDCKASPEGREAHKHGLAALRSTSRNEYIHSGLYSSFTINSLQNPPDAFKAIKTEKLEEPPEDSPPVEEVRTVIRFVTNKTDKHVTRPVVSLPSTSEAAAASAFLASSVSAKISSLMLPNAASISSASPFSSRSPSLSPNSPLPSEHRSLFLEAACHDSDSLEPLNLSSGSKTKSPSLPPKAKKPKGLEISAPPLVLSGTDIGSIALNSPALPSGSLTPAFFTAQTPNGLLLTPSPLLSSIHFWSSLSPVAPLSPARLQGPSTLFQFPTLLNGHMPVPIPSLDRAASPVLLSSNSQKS
To be noted: protein: recombinant; tags: N-terminal GST; dsDNA, one strand shown. An outline of the steps:
as §1

For another test, the target named is T7, FEV (Homo sapiens, UniProt Q99581 1-238).
T7 sequence: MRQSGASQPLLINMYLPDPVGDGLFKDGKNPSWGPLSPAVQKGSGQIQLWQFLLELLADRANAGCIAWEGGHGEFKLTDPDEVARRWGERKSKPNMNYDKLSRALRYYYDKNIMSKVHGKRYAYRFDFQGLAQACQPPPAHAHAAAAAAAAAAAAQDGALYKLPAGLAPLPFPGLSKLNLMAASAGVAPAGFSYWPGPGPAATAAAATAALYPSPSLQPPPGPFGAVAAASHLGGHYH
To be noted: protein: recombinant; tags: N-terminal GST; dsDNA, one strand shown. In outline: as §1

A further test concerns the target ETV5 (Homo sapiens, UniProt P41161 1-510). To be noted: protein: recombinant; tags: N-terminal GST; dsDNA, one strand shown. In outline: as §1
For another test, the target named is HSF1 (Homo sapiens, UniProt Q00613 1-529). To be noted: protein: recombinant; tags: N-terminal GST; chain copies: 3; dsDNA, one strand shown. In outline: as §1
The target of another test is T8, SPIC (Homo sapiens, UniProt Q8N5J4 1-248).
T8 sequence: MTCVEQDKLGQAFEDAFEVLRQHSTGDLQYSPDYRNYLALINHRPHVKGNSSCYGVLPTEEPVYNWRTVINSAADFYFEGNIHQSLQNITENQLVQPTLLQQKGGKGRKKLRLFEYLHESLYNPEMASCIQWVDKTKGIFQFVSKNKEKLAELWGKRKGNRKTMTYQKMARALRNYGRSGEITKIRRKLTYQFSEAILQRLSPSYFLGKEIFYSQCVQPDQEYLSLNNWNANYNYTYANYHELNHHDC
To be noted: protein: recombinant; tags: N-terminal GST; dsDNA, one strand shown. An outline of the steps: as §1

The target of the next test is ELF4 (Homo sapiens, UniProt Q99607 1-663). To be noted: protein: recombinant; tags: N-terminal GST; dsDNA, one strand shown. In outline: as §1
The next test concerns the target T9, ELK4 (Homo sapiens, UniProt P28324-2 1-405).
T9 sequence: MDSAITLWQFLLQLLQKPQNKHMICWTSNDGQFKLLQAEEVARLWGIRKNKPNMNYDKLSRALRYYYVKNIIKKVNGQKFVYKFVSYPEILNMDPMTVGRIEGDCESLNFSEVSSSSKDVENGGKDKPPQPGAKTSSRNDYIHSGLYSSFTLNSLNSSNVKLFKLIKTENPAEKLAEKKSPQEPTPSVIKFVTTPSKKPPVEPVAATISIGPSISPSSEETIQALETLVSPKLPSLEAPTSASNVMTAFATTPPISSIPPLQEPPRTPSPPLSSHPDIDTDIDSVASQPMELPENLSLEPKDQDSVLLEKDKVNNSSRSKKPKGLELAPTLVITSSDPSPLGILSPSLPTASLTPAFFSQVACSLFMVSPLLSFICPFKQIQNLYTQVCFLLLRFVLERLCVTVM
To be noted: protein: recombinant; tags: N-terminal GST; dsDNA, one strand shown. In outline: as §1

The target of a further test is T10, ETV2 (Homo sapiens, UniProt O00321 1-342).
T10 sequence: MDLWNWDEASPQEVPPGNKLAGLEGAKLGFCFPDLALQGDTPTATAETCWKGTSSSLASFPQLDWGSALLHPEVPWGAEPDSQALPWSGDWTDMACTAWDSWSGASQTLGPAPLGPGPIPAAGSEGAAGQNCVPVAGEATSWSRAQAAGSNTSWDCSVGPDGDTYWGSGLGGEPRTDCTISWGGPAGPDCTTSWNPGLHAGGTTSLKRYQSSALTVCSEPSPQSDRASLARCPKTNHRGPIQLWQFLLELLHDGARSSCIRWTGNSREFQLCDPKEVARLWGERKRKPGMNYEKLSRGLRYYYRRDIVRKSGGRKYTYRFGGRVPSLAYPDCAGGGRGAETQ
To be noted: protein: recombinant; tags: N-terminal GST; dsDNA, one strand shown. An outline of the steps:
as §1

The target of another test is T11, ELF3 (Homo sapiens, UniProt P78545 1-371).
T11 sequence: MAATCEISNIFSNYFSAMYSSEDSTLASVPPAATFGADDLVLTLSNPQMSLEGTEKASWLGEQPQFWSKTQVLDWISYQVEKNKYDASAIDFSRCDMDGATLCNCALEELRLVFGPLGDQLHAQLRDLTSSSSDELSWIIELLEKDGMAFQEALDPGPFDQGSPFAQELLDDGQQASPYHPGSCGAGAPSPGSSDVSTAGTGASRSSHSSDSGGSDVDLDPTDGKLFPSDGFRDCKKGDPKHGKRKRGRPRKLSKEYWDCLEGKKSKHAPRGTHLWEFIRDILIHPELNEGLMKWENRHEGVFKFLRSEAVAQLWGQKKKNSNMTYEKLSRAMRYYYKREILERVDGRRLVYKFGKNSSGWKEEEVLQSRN
To be noted: protein: recombinant; tags: N-terminal GST; dsDNA, one strand shown. An outline of the steps: as §1

Another test concerns the target CRX (Homo sapiens, UniProt O43186 1-299). To be noted: protein: recombinant; tags: N-terminal GST; dsDNA, one strand shown. In outline:
as §1

Another test addresses ETV1 (Homo sapiens, UniProt P50549 1-477). To be noted: protein: recombinant; tags: N-terminal GST; dsDNA, one strand shown. An outline of the steps:
as §1

Sequence of ELF1 (P32519 whole entry): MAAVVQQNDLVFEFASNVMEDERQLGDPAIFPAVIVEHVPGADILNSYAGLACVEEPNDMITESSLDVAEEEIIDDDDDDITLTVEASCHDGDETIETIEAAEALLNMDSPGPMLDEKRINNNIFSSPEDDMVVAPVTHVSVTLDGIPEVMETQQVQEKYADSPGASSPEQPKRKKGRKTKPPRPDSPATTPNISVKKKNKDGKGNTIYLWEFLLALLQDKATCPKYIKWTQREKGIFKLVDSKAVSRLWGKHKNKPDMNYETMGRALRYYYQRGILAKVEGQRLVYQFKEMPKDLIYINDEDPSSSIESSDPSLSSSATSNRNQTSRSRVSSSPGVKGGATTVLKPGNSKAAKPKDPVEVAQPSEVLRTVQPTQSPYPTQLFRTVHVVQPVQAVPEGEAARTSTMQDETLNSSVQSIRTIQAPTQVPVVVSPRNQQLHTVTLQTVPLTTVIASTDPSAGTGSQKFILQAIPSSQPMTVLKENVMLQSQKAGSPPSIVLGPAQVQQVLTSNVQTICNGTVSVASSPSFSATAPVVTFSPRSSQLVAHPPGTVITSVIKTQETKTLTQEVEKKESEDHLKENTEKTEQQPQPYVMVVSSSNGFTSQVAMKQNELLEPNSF
Sequence of ETV1 (P50549 whole entry): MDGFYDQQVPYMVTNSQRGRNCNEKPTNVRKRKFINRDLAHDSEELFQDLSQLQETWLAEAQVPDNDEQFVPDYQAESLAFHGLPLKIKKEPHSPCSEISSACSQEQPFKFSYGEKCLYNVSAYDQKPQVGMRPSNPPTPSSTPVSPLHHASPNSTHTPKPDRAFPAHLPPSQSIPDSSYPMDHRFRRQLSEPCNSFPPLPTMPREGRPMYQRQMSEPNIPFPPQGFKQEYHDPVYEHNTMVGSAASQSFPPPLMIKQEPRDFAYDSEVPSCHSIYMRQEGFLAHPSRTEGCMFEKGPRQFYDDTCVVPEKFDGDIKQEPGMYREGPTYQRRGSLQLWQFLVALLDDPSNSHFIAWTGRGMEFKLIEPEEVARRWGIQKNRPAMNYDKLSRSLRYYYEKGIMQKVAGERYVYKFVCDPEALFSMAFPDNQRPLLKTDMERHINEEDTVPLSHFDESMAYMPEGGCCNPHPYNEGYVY
Sequence of CRX (O43186 whole entry): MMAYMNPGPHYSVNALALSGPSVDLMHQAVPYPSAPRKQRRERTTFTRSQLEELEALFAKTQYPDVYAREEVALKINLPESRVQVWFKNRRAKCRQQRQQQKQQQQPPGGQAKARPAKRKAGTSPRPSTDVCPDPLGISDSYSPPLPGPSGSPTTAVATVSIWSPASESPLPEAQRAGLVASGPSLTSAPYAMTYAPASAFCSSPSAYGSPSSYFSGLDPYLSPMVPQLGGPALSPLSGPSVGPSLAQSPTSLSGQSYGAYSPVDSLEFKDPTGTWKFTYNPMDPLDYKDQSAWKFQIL
Sequence of SPIB (Q01892 whole entry): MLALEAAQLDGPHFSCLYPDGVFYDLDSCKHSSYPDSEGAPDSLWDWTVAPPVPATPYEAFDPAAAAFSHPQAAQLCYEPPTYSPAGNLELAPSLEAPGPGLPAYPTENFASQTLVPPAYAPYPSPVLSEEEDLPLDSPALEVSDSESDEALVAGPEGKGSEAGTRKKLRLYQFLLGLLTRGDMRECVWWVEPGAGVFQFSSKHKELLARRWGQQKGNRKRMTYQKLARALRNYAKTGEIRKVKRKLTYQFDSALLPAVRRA
Sequence of HSF1 (Q00613 whole entry): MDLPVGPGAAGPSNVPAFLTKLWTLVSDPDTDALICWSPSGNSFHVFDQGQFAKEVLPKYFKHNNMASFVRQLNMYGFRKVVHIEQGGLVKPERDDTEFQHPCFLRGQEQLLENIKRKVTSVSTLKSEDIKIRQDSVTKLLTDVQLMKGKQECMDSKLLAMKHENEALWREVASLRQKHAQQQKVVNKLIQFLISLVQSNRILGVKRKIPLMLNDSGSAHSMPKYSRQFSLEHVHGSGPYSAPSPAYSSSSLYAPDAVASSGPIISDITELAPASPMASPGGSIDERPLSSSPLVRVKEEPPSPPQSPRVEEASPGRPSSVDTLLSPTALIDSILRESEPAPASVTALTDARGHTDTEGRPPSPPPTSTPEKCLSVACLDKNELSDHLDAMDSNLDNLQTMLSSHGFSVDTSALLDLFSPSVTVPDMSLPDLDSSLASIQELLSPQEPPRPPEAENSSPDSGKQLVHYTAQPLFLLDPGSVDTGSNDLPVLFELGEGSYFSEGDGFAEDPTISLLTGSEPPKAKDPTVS
Sequence of ELF4 (Q99607 whole entry): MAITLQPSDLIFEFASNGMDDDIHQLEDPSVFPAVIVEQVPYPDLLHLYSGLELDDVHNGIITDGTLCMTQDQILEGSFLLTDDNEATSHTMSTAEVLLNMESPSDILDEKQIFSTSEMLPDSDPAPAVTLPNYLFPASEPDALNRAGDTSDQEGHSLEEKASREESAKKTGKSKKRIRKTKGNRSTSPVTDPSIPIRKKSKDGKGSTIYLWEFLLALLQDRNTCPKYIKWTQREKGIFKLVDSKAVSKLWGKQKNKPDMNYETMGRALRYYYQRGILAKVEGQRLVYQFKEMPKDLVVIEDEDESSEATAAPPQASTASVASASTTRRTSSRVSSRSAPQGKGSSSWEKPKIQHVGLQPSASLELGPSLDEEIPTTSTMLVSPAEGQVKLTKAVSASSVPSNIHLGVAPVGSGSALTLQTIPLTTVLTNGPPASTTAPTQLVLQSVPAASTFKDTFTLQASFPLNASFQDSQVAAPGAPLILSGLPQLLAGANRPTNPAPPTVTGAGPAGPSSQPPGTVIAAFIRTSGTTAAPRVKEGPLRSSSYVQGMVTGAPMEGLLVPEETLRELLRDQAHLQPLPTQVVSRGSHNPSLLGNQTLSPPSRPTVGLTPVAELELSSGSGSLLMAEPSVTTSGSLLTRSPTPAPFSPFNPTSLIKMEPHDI
Sequence of ETV5 (P41161 whole entry): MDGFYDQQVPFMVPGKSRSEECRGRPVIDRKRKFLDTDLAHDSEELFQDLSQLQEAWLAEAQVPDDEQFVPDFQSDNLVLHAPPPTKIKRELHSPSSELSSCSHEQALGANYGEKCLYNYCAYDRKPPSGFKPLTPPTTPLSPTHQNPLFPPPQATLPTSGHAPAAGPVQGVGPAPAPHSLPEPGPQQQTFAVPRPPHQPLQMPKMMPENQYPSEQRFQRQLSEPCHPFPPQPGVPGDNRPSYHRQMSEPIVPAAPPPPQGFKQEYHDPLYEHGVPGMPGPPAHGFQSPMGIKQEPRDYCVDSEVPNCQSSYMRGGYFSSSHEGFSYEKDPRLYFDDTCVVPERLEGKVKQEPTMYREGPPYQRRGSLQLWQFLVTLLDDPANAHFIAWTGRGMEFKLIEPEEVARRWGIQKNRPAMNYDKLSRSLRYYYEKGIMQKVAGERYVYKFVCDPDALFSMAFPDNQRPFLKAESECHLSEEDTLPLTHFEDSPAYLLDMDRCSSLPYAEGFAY

With CGAACA, the binding signal is 1.09 fold enrichment (6-mer frequency, TF over GST control) with FLI1; 1.08 fold enrichment (6-mer frequency, TF over GST control) with ELK1; 1.11 fold enrichment (6-mer frequency, TF over GST control) in the test with GABPA; 1.11 fold enrichment (6-mer frequency, TF over GST control) with ERG; 1.13 fold enrichment (6-mer frequency, TF over GST control) with ELF1; 1.14 fold enrichment (6-mer frequency, TF over GST control) with EHF. Further, the binding signal in the test with SPI1 is 1.15 fold enrichment (6-mer frequency, TF over GST control); in the test with SPIB, 1.19 fold enrichment (6-mer frequency, TF over GST control); in the test with ELK3 it was 1.09 fold enrichment (6-mer frequency, TF over GST control); in the test with FEV it was 1.06 fold enrichment (6-mer frequency, TF over GST control); with ETV5 it was 1.14 fold enrichment (6-mer frequency, TF over GST control); with HSF1, 1.76 fold enrichment (6-mer frequency, TF over GST control). In addition, the binding signal with SPIC is 1.11 fold enrichment (6-mer frequency, TF over GST control); with ELF4, 1.19 fold enrichment (6-mer frequency, TF over GST control); with ELK4, 1.17 fold enrichment (6-mer frequency, TF over GST control); with ETV2, 1.22 fold enrichment (6-mer frequency, TF over GST control); with ELF3, 1.2 fold enrichment (6-mer frequency, TF over GST control); with CRX, 1.1 fold enrichment (6-mer frequency, TF over GST control). The binding signal with ETV1 was 1.1 fold enrichment (6-mer frequency, TF over GST control).
